Screening results from PubChem BioAssay.
D2 PAM-1 – HTS Assay for Positive Allosteric Modulators of the Human D2 Dopamine Receptor: Primary Screen for Potentiators; HEK293 T-REx D2, calcium flux, EC20 dopamine potentiation; actives 0.34% (n = 340,000); potentiation, % at 10 µM; AID 485347, 2010;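 active means potentiation over 3 SD above the plate norm, cut at about 30% in these data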; further: 0% is about no effect
Target sequence (P14416 whole entry, looked up): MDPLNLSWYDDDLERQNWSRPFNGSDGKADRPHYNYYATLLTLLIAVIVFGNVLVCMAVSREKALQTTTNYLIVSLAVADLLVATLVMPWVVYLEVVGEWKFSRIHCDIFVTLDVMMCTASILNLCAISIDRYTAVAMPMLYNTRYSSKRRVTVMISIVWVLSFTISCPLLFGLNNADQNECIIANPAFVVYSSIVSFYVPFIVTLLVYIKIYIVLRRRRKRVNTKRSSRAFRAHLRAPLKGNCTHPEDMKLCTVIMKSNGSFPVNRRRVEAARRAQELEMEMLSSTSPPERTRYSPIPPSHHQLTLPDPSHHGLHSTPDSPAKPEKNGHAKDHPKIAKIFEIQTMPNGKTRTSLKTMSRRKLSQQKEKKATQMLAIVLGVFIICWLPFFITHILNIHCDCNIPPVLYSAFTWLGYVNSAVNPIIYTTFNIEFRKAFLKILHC
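Potentiation of an EC20 dopamine calcium response measured kinetically over 180 s, after a preceding 180 s compound-only read flagging agonists. Cells: inducible Hek293 Trex D2 line, 4000/well, cultured overnight at 30 C before dye loading.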
D2 PAM-2 – Beta-Arrestin HTS for Positive Allosteric Modulators of the Human D2 Dopamine Receptor: Potentiators; D(2) dopamine receptor (Homo sapiens), P14416; DiscoveRx D2 beta-arrestin cells, luminescence, 90 min; 100% = 57 uM dopamine signal; potentiation, % (test concentration not listed); actives 0.23% (n = 360,000); AID 624464, 2012; in the data active means potentiation above about 50%; inconclusive means mostly about 30% to 49%
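PathHunter beta-arrestin assay in DiscoveRx D2 cells. Compounds were added with an EC20 of dopamine (50 nM final) for 90 min at 37 deg C. Luminescence was read 1 h after detection reagent, with 57 uM dopamine as the EC100 control.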
D2 antagonist – HTS Assay for Allosteric Antagonists of the Human D2 Dopamine Receptor: Primary Screen for Antagonists. D(2) dopamine receptor (Homo sapiens), P14416. HEK293 TREx D2 cells, calcium flux, dopamine EC80. inhibition, % at 10 µM. actives 2% (n = 340,000). AID 485344, 2010; in the data active means inhibition above about 30%; inactive means below that, where a call was filed; further: 0% is about no effect
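Dopamine at EC80 is the agonist stimulus; test compounds precede it by 180 s. Calcium flux read kinetically in a force-coupled, inducible HEK293 T-REx D2 cell line.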
D2 ag-1 – HTS Assay for Allosteric Agonists of the Human D2 Dopamine Receptor: Primary Screen for Agonists | actives 0.53% (n = 340,000) | D(2) dopamine receptor (Homo sapiens), P14416 | AID 485358, 2010 | HEK293 T-REx D2 cells, calcium flux agonist mode | activation, % at 2 µM;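 active means activation over 3 SD above normal in the single-dose calcium agonist read, cut at about 30% in these data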; further: 0% is about no effect
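Calcium-flux readout, 1 cycle/sec over 180 s following compound pin transfer, in inducible HEK293 Trex D2 cells (force-coupled); dopamine controls included. Positive calcium responses during this window marked compounds as potential agonists.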
D2 ag-2 – Beta-Arrestin HTS for Positive Allosteric Modulators of the Human D2 Dopamine Receptor: Agonists; D(2) dopamine receptor (Homo sapiens), P14416; DiscoveRx PathHunter D2 beta-arrestin, luminescence, 90 min; 100% = 57 uM dopamine signal; activation, % (test concentration not listed); actives 0.084% (n = 360,000); AID 624465, 2012; in the data active means activation above about 40%; inconclusive means between about 15% and that limit
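Agonist mode: compounds alone added to overnight-plated D2 PathHunter cells for 90 min at 37 C, with 57 uM final dopamine (EC100) defining full response. Beta-arrestin recruitment detected by chemiluminescent reagent, read after 1 h at ambient temperature.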
* hit, by the source's call; ? = inconclusive; . = no result given. A selection: hits, their analogues and other compounds. The true share with any hit is near 2.4%.

SMILES | D2 PAM-1 | D2 PAM-2 | D2 antagonist | D2 ag-1 | D2 ag-2
Cc1cccc(N(CC(=O)NC(C)c2ccccc2)S(=O)(=O)c2ccccc2)c1C (stereo unspecified) | -12 | . | . | 1 | .
CC1CCCCN1C(=O)/C=C/c1ccccc1[N+](=O)[O-] (stereo unspecified) | 14 | -3 | 30* | 0 | -5
CN(CCc1ccccn1)C1CCCN(S(=O)(=O)c2ccccc2)C1 (stereo unspecified) | -3 | -29 | -8 | -1 | -2
O=C1/C(=C/c2cccc(Cl)c2)SC(=S)N1CCC(=O)N1CCCCC1CCO (stereo unspecified) | -13 | -11 | 17 | 1 | 6
CCn1c(SCc2nc3sc(C(=O)O)c(C)c3c(=O)[nH]2)nc2ccccc21 | 3 | 6 | -10 | 2 | -1
Cc1ccc(NC(=O)CCNS(=O)(=O)c2ccc3c(c2)CCN3C(=O)C2CC2)c(Cl)c1 | 3 | . | . | 1 | .
O=C(NCc1ccc(Cl)cc1)c1cc2ccccc2o1 | . | . | . | 1 | .
O=C(CN1C(=O)CSc2ccc(S(=O)(=O)N3CCOCC3)cc21)NCCCN1CCc2ccccc2C1 | -20 | -21 | 47* | 1 | 0
O=C(Oc1ccc(-c2ccccc2)cc1)N1CCOCC1 | 3 | -1 | 5 | 0 | 1
COc1ccc(S(=O)(=O)Nc2cccc(-c3ccc(N4CCC(C)CC4)nn3)c2)c(OC)c1 | -3 | . | . | -1 | .
Oc1ccc2ccccc2c1C=Nc1ccccc1-c1nc2ccccc2[nH]1 | 0 | 53* | 41* | 0 | 15
CN(C(=O)CCl)C1CCCc2ccccc21 (stereo unspecified) | 34* | -15 | -12 | 0 | -4
Cc1noc(C)c1S(=O)(=O)N1CCC(C(=O)NCCC2=CCCCC2)CC1 | -1 | -12 | -24 | 0 | -3
Cn1c(N)c(C(=O)NCc2ccccc2Cl)sc1=S | -6 | -9 | 53* | -1 | 0
N#CCCSc1ncnc2c1oc1ccccc12 | 5 | -16 | 36* | 0 | -2
CCOC(=O)c1c(NC(=O)c2cc3ccccc3c(=O)o2)sc2c1CCC(C(C)(C)C)C2 (stereo unspecified) | -3 | . | . | 0 | .
COc1cc(/C=C(/C#N)c2nc3ccccc3[nH]2)ccc1OCC(=O)Nc1ccccc1C | 6 | 9 | -3 | 22 | -8
CC(C)c1cnc2c(c1SCc1cccc(C(F)(F)F)c1)c(=O)n(C)c(=O)n2C | -5 | . | . | 0 | .
COc1cc(C(=O)O/N=C2/C=CC(=O)C(C)=C2C)cc(OC)c1OC | 0 | 72* | 5 | 0 | ?
CCCN(CCO)CCCc1ccccc1 | 6 | -22 | -3 | 0 | 0
COc1ccc(-c2csc(NC(=O)CN3C(=O)NC4(CCCC4)C3=O)n2)cc1 | -14 | 2 | 38* | 0 | 1
Cn1c(Oc2ccc(Cl)cc2)nc2c1c(=O)n(Cc1ccc(F)cc1)c(=O)n2C | -1 | . | . | -1 | .
Cc1ccc2oc(C(=O)N(Cc3sccc3C)C3CCS(=O)(=O)C3)c(C)c2c1 (stereo unspecified) | . | . | . | 3 | .
CC(=O)Nc1ccc(N(C(=O)c2ccco2)C(C(=O)NC2CCCCC2)c2ccccc2)cc1 (stereo unspecified) | 2 | -12 | 37* | -1 | 0
Cc1ccc(Oc2cc([N+](=O)[O-])cc3c2C(=O)Nc2ccccc2O3)cc1 | 14 | 6 | 30* | 2 | 2
Cc1ccc(SCC(=O)Nc2cccc(C(=O)NC(C)(C)C)c2)cc1 | -6 | -17 | -2 | 0 | -9
Cc1ccccc1-n1c(-c2ccncc2)n[nH]c1=S | 8 | -2 | 17 | 2 | -2
Cc1cc(NC(=O)Nc2ccc(F)cc2F)n(C)n1 | -5 | -10 | 13 | 6 | -4
CCc1nn(CC(=O)NCCCN2CCN(C)CC2)c(=O)c2cc3sc(C)cc3n12 | 1 | -16 | 3 | 1 | -2
